# Where “and” joins values, the source holds several entries; their conditions need not be identical. Identical values can stand only once. Counter-ions that a name gives are not always drawn. The campaign covered roughly 5,800 compounds. About 620 (11%) showed activity. This excerpt belongs to a sample that is enriched for actives. Values without a mark were called inactive.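 The calls were made as follows: active = score above a cut-off or among the top three wells of a plate; in these data no inactive exceeds 0.85.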
# Test system: primary human hepatic stellate cells (donor 1)
# Test: scaled lipid accumulation score (0 = DMSO-like, 1 = nortriptyline-like); higher = stronger HSC inactivation (lipid re-accumulation), active = hit call of the paper
# Conditions: 48 h
# [1] = library stock concentration: 3.33 mM
# [2] = library stock concentration: 1 mM
# [3] = library stock concentration: 10 mM
# [4] = library stock concentration: 100 uM
# [5] = library stock concentration: 80 uM
# [6] = library stock concentration: 400 uM
# [7] = library stock concentration: 2 mM
# [8] = library stock concentration: 6.8 mM
smiles,measurement,setting,value
CCCC(=O)Oc1ccc2[nH]c(C(=O)c3cc4ccccc4[nH]3)cc2c1 [PDGF Receptor Tyrosine Kinase Inhibitor II],scaled lipid accumulation score,[1],≤ 0
CC(C)(C)OC(=O)N1CCC(OCc2nc(-c3ccncc3)no2)CC1,scaled lipid accumulation score,[2],0.013
N#Cc1ccc(NCCNCC(=O)N2CCC[C@H]2C#N)nc1 [NVP DPP 728 dihydrochloride],scaled lipid accumulation score,[3],≤ 0
CN1CC[C@]23c4ccccc4N[C@H]1[C@]21CCN(C)[C@H]3Nc2ccccc21 [Calycanthine],scaled lipid accumulation score,,0.246
CCCC/C=C\CCCCCCCC(=O)OC [Myristoleic Acid methyl ester],scaled lipid accumulation score,[2],≤ 0
Cn1cnc(=N)c2[nH]cnc21 [3-Methyladenine],scaled lipid accumulation score,[1],≤ 0
same,scaled lipid accumulation score,[3],≤ 0
CCCCC/C=C\C\C=C/C=C/C=C/[C@@H](SC[C@H](NC(=O)CC[C@H](N)C(=O)O)C(=O)NCC(=O)O)[C@@H](O)CCCC(=O)O [Leukotriene C4],scaled lipid accumulation score,[4],≤ -0.021
Fc1ccc(C(OCCCc2cnc[nH]2)c2ccc(F)cc2)cc1,scaled lipid accumulation score,[3],0.81
Cc1nc2c(c(=O)[nH]1)CSCC2,scaled lipid accumulation score,[3],≤ -0.001
CCCCC/C=C\C/C=C\C/C=C\C/C=C\CCCC(=O)O[C@H](COCCCCCCCCCCCCCCCC)COP(=O)([O-])OCC[N+](C)(C)C [Arachidonoyl-PAF],scaled lipid accumulation score,[2],≤ -0.021
O=C1Cc2c([nH]c3ccc(Br)cc23)-c2ccccc2N1 [Kenpaullone],scaled lipid accumulation score,[2],≤ 0
same,scaled lipid accumulation score,[1],≤ 0
same,scaled lipid accumulation score,[3],≤ -0.055 and 0.348
"CN1C(=O)/C(=C2\Nc3ccccc3\C2=N\O)c2ccc(Br)cc21 [GSK-3 Inhibitor IX, Control, MeBIO]",scaled lipid accumulation score,[1],1.07 (active)
COC(=O)C(N)CS (configuration not stated) [Mecysteine hydrochloride],scaled lipid accumulation score,[3],≤ 0
O=C(O)CCC/C=C\C[C@@H]1[C@@H](/C=C/[C@@H](O)C2Cc3ccccc3C2)[C@@H](F)C[C@@H]1O,scaled lipid accumulation score,[2],≤ 0
CC(=O)OCC1=C(C(=O)O)N2C(=O)[C@@H](NC(=O)CSc3ccncc3)[C@H]2SC1 [Cephapirin sodium],scaled lipid accumulation score,library stock concentration: 4.5 mM,≤ -0.001
same,scaled lipid accumulation score,[3],≤ 0
CCOC(=O)c1ccc(N=Nc2ccc(O)c(CC(=O)O)c2)cc1,scaled lipid accumulation score,[2],≤ 0
CC#CCC(C)[C@H](O)/C=C/[C@@H]1[C@H]2C/C(=C/CCCC(=O)O)C[C@H]2C[C@H]1O (stereo partly drawn) [5-cis Iloprost],scaled lipid accumulation score,[2],0.135
"CCCCC[C@H](O)/C=C/[C@@H]1[C@H]2C/C=C\CCCC(=O)O[C@H]2C[C@H]1O [Prostaglandin F2.alpha. 1,9-lactone]",scaled lipid accumulation score,[2],≤ 0
CCN(CCO)CCCOc1ccc2c(Nc3cc(CC(=O)Nc4cccc(F)c4)[nH]n3)ncnc2c1 [Barasertib (AZD1152-HQPA)],scaled lipid accumulation score,[1],≤ 0
same,scaled lipid accumulation score,[3],≤ 0
COc1ccc(Cl)cc1NC(=O)Nc1cc(C)nc2ccccc12 [listing 1 of 2 here],scaled lipid accumulation score,[1],0.097
same,scaled lipid accumulation score,[3],0.391
COc1ccc(Cl)cc1NC(=O)Nc1cc(C)nc2ccccc12 [listing 2 of 2 here],scaled lipid accumulation score,[3],1.1 (active)
COc1ccc(Cl)cc1NC(=O)Nc1cc(C)nc2ccccc12 [IGF-1R Inhibitor II],scaled lipid accumulation score,[1],0.188
CCn1cc(NC(=S)Nc2cc(Cl)ccc2OC)c(C(N)=O)n1,scaled lipid accumulation score,[1],≤ -0.009
same,scaled lipid accumulation score,[3],0.111
O=C(CCSCc1ccco1)NNC(=O)N1Cc2ccccc2Oc2ccc(Cl)cc21,scaled lipid accumulation score,[3],≤ 0
CC1CCN=C(N)S1 (configuration not stated),scaled lipid accumulation score,[3],≤ 0
CC1CCN=C(N)S1 (configuration not stated) [AMT hydrochloride],scaled lipid accumulation score,[3],0.018
O=C(c1ccc(Nc2nccc(-c3cc4ccccc4s3)n2)cc1)N1CCC(N2CCCC2)CC1 [IKK-16 (IKK Inhibitor VII)] [listing 1 of 2 here],scaled lipid accumulation score,[3],0.246
O=C(c1ccc(Nc2nccc(-c3cc4ccccc4s3)n2)cc1)N1CCC(N2CCCC2)CC1 [IKK Inhibitor VII],scaled lipid accumulation score,[1],1.06 (active)
O=C(c1ccc(Nc2nccc(-c3cc4ccccc4s3)n2)cc1)N1CCC(N2CCCC2)CC1 [IKK-16 (IKK Inhibitor VII)] [listing 2 of 2 here],scaled lipid accumulation score,[1],1.04 (active)
O=C(c1cncc(Br)c1)N1CCC(N2CCCC2)CC1,scaled lipid accumulation score,[5],≤ 0
same,scaled lipid accumulation score,[6],≤ 0
same,scaled lipid accumulation score,[7],≤ 0
same,scaled lipid accumulation score,[1],≤ -0.009
same,scaled lipid accumulation score,[3],≤ 0
O=C(c1ccc(C(=O)N2CCC(N3CCCC3)CC2)c(Nc2ccccc2)c1)N1CCC(N2CCCC2)CC1,scaled lipid accumulation score,[5],≤ 0
same,scaled lipid accumulation score,[6],≤ 0
same,scaled lipid accumulation score,[7],≤ 0
same,scaled lipid accumulation score,[1],≤ 0
same,scaled lipid accumulation score,[3],0.002 and ≤ 0
O=C(c1ccc(Nc2nccc(-c3cc4ccccc4s3)n2)cc1)N1CCC(N2CCCC2)CC1,scaled lipid accumulation score,[3],0.18
O=C(Cc1cccs1)N[C@@H]1C(=O)N2C(C(=O)[O-])=C(C[n+]3ccccc3)CS[C@H]12 [Cephaloridine],scaled lipid accumulation score,[3],≤ 0
COc1ccc2cc([C@H](C)CO)ccc2c1 [Naproxol],scaled lipid accumulation score,library stock concentration: 9.2 mM,≤ 0
same,scaled lipid accumulation score,[3],0.031
O=c1cc(CN2CCOCC2)occ1OCCCCCSc1ccnc2cc(C(F)(F)F)ccc12,scaled lipid accumulation score,[1],≤ -0.009
same,scaled lipid accumulation score,[3],0.475
CCCCC[C@H](O)/C=C/[C@H]1[C@H](O)CC(=O)[C@@H]1C/C=C/CCCC(=O)O [5-trans Prostaglandin E2],scaled lipid accumulation score,[2],≤ 0
COC(=O)Nc1nc2cc(C(=O)c3cccs3)ccc2[nH]1 [Nocodazole] [listing 1 of 2 here],scaled lipid accumulation score,[1],0.021
same,scaled lipid accumulation score,library stock concentration: 6.6 mM,0.262
COC(=O)Nc1nc2cc(C(=O)c3ccccc3)ccc2[nH]1 [Mebendazole],scaled lipid accumulation score,,≤ 0
same,scaled lipid accumulation score,[8],0.082
same,scaled lipid accumulation score,[3],0.402 and 0.071
COC(=O)Nc1nc2cc(C(=O)c3ccccc3)ccc2[nH]1 [Mebendazol],scaled lipid accumulation score,[8],0.097
COC(=O)Nc1nc2cc(C(=O)c3cccs3)ccc2[nH]1 [Nocodazole] [listing 2 of 2 here],scaled lipid accumulation score,,0.883 (active)
CCCNS(=O)(=O)Nc1ncnc(OCCOc2ncc(Br)cn2)c1-c1ccc(Br)cc1 [Macitentan],scaled lipid accumulation score,[1],≤ -0.009
same,scaled lipid accumulation score,[3],≤ 0
"CCCCCCCCCCCCC/C=C/[C@@H](O)[C@H](CO)N(C)C [N,N-Dimethylsphingosine] [listing 1 of 2 here]",scaled lipid accumulation score,[2],0.965 (active)
"CCCCCCCCCCCCC/C=C/[C@@H](O)[C@H](CO)N(C)C [N,N-Dimethylsphingosine] [listing 2 of 2 here]",scaled lipid accumulation score,[2],0.185
CCCCCCCCCCCCC/C=C/[C@@H](O)[C@@H](N)CO [Sphingosine],scaled lipid accumulation score,[2],≤ -0.021
Nc1nc(NCC2CCC(CNS(=O)(=O)c3cccc4ccccc34)CC2)nc2ccccc12 (configuration not stated),scaled lipid accumulation score,[3],0.415
O=C(/C=C/c1ccc(/C=C/C(=O)Nc2ccc(C3=NCCN3)cc2)cc1)Nc1ccc(C2=NCCN2)cc1 [GW 4869 (hydrochloride hydrate)],scaled lipid accumulation score,[2],0.115
CCCCC[C@H](O)/C=C/[C@H]1[C@H](O)CC(=O)[C@@H]1C/C=C/CCCC(=O)Oc1ccc(NC(C)=O)cc1 [Prostaglandin E2 p-acetamidophenyl ester],scaled lipid accumulation score,[2],≤ 0
C[C@@H](O)CCC[C@H](O)/C=C/C1=C(C/C=C\CCCC(=O)O)C(=O)CC1 [19(R)-hydroxy Prostaglandin B2],scaled lipid accumulation score,[2],≤ 0
Fc1ccc([C@@H]2CCNC[C@H]2COc2ccc3c(c2)OCO3)cc1.O=C(O)/C=C\C(=O)O [Paroxetine],scaled lipid accumulation score,[3],1.02 (active)
Fc1ccc([C@@H]2CCNC[C@H]2COc2ccc3c(c2)OCO3)cc1.O=C(O)/C=C\C(=O)O [Paroxetine maleate],scaled lipid accumulation score,[3],1.14 (active)
CN1CCC(c2c(O)cc(O)c3c(=O)cc(-c4ccccc4Cl)oc23)C1CO (configuration not stated) [Riviciclib],scaled lipid accumulation score,[5],0.019
same,scaled lipid accumulation score,[6],0.272
same,scaled lipid accumulation score,[7],≤ -0.001
same,scaled lipid accumulation score,[3],0.002
"COC(=O)/C=C/c1cc(O)ccc1O [Methyl 2,5-dihydroxycinnamate]",scaled lipid accumulation score,[3],0.182
CC#CCOC(=O)c1c(C)nc2sc3c(c2c1N)CCC(O)C3 (configuration not stated) [listing 1 of 2 here],scaled lipid accumulation score,[3],0.882 (active)
CC#CCOC(=O)c1c(C)nc2sc3c(c2c1N)CCC(O)C3 (configuration not stated) [listing 2 of 2 here],scaled lipid accumulation score,[3],1.72 (active)
Cc1cccc(C2CN(C)CCc3c2cc(O)c(O)c3Cl)c1 (configuration not stated),scaled lipid accumulation score,[3],0.086
CCN(CC)CC#CCOC(=O)C(O)(c1ccccc1)C1CCCCC1 (configuration not stated) [Oxybutynin chloride],scaled lipid accumulation score,,0.397
same,scaled lipid accumulation score,[1],0.234
same,scaled lipid accumulation score,library stock concentration: 5.1 mM,0.317
same,scaled lipid accumulation score,[3],0.48
CCN(CC)CC#CCOC(=O)C(O)(c1ccccc1)C1CCCCC1.Cl (configuration not stated) [Oxybutynin Chloride],scaled lipid accumulation score,[3],0.862 (active)
CC[N+](C)(CC)CCOC(=O)C(O)(c1ccccc1)C1CCCCC1 (configuration not stated),scaled lipid accumulation score,[3],≤ 0
CCCCC/C=C\C\C=C/C=C/C=C/[C@@H](SC[C@H](N)C(=O)NCC(=O)O)[C@@H](O)CCCC(=O)O [Leukotriene D4],scaled lipid accumulation score,[4],≤ -0.014
"N#Cc1cc([N+](=O)[O-])c2sc(C(N)=O)[n+]([O-])c2c1 [Polo-like Kinase Inhibitor II, BTO-1]",scaled lipid accumulation score,[1],≤ 0
CCCCC/C=C\C=C\[C@@H](O)CCCCCCCC(=O)O,scaled lipid accumulation score,[4],≤ -0.021
O=C(CN=C(c1ccccc1)c1ccccc1)OCc1ccccc1 [N-(diphenylmethylene) Glycine benzyl ester],scaled lipid accumulation score,[2],0.004
C#CCCCCCCCCCNC(=O)Oc1cccc(-c2cccc(C(N)=O)c2)c1,scaled lipid accumulation score,[2],≤ 0
CCC(=O)Nc1cccc(Oc2nc(Nc3ccc(N4CCN(C)CC4)cc3OC)ncc2Cl)c1 [listing 1 of 3 here],scaled lipid accumulation score,[3],0.997 (active)
CCC(=O)Nc1cccc(Oc2nc(Nc3ccc(N4CCN(C)CC4)cc3OC)ncc2Cl)c1 [listing 2 of 3 here],scaled lipid accumulation score,[5],≤ -0.001
same,scaled lipid accumulation score,[6],≤ -0.001
same,scaled lipid accumulation score,[7],≤ -0.001
same,scaled lipid accumulation score,[1],0.472
CCC(=O)Nc1cccc(Oc2nc(Nc3ccc(N4CCN(C)CC4)cc3OC)ncc2Cl)c1 [listing 3 of 3 here],scaled lipid accumulation score,[3],1.11 (active)
COc1cc(N2CCC(N3CCN(C)CC3)CC2)ccc1Nc1ncc(Cl)c(Nc2ccccc2S(=O)(=O)C(C)C)n1,scaled lipid accumulation score,[5],≤ 0
same,scaled lipid accumulation score,[6],0.087
same,scaled lipid accumulation score,[7],0.571
same,scaled lipid accumulation score,[3],0.613
C=CC(=O)Nc1cccc(Oc2nc(Nc3ccc(N4CCN(C)CC4)cc3)ncc2Cl)c1,scaled lipid accumulation score,[1],0.415
same,scaled lipid accumulation score,[3],0.711
C=CC(=O)Nc1cccc(Oc2nc(Nc3ccc(N4CCN(C)CC4)cc3OC)ncc2Cl)c1,scaled lipid accumulation score,[5],≤ 0
same,scaled lipid accumulation score,[6],≤ 0
same,scaled lipid accumulation score,[7],0.172
same,scaled lipid accumulation score,[1],0.507
same,scaled lipid accumulation score,[3],0.707 and 0.265
